Reference: PubChem BioAssay
Calls of active or inactive are those of the source. No rule for the calls is given here.

These compounds were tested against Pantothenate synthetase (Mycobacterium tuberculosis (strain ATCC 25618 / H37Rv)) (UniProt P9WIL5) (assay: Coupled enzyme confirmation of inhibitors against recombinant Mtb PanC (AID 375;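 also: 0% = full reaction with vehicle and 100% = no enzyme background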)). Conditions: coupled enzyme assay; at 10 µM, active compounds read high.
Pantothenate synthetase (Mycobacterium tuberculosis (strain ATCC 25618 / H37Rv)), sequence (P9WIL5 whole entry, looked up): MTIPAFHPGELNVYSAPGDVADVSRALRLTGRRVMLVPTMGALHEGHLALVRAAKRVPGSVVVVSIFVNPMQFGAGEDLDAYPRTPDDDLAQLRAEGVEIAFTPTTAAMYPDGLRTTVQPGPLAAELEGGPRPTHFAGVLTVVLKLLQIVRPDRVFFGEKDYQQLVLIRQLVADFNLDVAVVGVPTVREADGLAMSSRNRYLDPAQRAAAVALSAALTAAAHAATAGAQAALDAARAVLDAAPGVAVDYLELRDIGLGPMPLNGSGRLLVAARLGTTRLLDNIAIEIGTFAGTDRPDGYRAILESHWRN

| Compound | inhibition |
| --- | --- |
| CCCC(=O)Nc1ccccc1NC(=O)CCC | 0% (inactive) |
| O=C(Nc1ccccc1)c1cccc(N2CCCC2=O)c1 | 6% (inactive) |
| CCOC(=O)CC(=O)CSc1nc(-c2cccnc2)ccc1C#N | 0% (inactive) |
| C=CCSc1nnc2n(CCc3ccccc3)c(=O)c3c4c(sc3n12)COC(C)(C)C4 | 0% (inactive) |
| C=CCn1cnc2c(NCc3ccccc3)ncnc21 | 4% (inactive) |
| Cc1ccc(-c2nnc(SCC(=O)N3CC(C)CC(C)C3)o2)cc1C (stereo not drawn) | 0% (inactive) |
| COCCn1c(-c2ccc(OC)c(OC)c2)nc2ccccc21 | 0% (inactive) |
| O=C(O)c1cccc(CN2C(=O)SC(Nc3ccccc3)C2=O)c1 (stereo not drawn) | 4% (inactive) |
| O=C(CCS(=O)(=O)c1cccc2nsnc12)NCc1ccccc1 | 0% (inactive) |
| CN1CCc2c(sc3c2C(=O)NC(c2cccc(OC(=O)c4cccs4)c2)N3)C1 (stereo not drawn) | 0% (inactive) |
| O=c1c2ccccc2nc(SCc2cccc(F)c2)n1Cc1ccco1 | 4% (inactive) |
| CCOC(=O)c1[nH]c2ccc(Br)cc2c1NC(=O)CCN1CCC(C(=O)OCC)CC1 | 0% (inactive) |
| O=S(CC(O)COCc1ccc(Cl)cc1)c1ccccn1 (stereo not drawn) | 0% (inactive) |
| O=c1cc(NCc2ccccc2)nc2n1CCCS2 | 0% (inactive) |
| NCc1cccc(-n2cccn2)c1 | 0% (inactive) |
| COC(=O)c1nc(N)sc1-c1ccccc1 | 0% (inactive) |
| COc1ccc(CC(=O)Nc2c3c(nn2-c2cccc(Cl)c2)CS(=O)C3)cc1 (stereo not drawn) | 7% (inactive) |
| O=[N+]([O-])c1cccc2cn[nH]c12 | 0% (inactive) |
